HEK293 tox – cytotoxic compounds in HEK 293 cells; actives 6.6% (n = 94,000); Potency, µM (highest dose often 115 µM), actives largely listed as inhibitors; AID 1345083; HEK 293 viability, ATP luminescence (CellTiter-Glo), 48-72 h; note: nearly all actives have a fitted effect of over 60% in size
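qHTS cytotoxicity; HEK 293, 250 cells/well; compound pinned; 48 or 72 hr, 37 degree Celsius, 5% CO2, 95% humidity; CellTiter-Glo, 10 min RT; luminescence (ATP).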
NPR1 antag – human Npr1 receptor antagonism | P16066 | HEK293 hNpr1 GloSensor cGMP, ANP-stimulated luminescence | Potency, µM (series often up to 46.3 µM), most hits filed as inhibitors | actives 1.6% (n = 76,000) | AID 1347048; calls by dose curve; note: nearly all actives have a fitted effect of over 60% in size
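Compound pre-incubated 30 min at room temperature on GloSensor-loaded HEK293 cells stably carrying hNpr1 and the pGS-40F cGMP biosensor. Stimulation uses hNppA at 0.1 nM final; luminescence is taken at baseline and 20 min post-agonist.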
FLuc inh – Photinus pyralis luciferase inhibition; actives 2.5% (n = 76,000); P08659; purified P. pyralis luciferase, luminescence, biochemical; Potency, µM (doses to about 115 µM), actives largely listed as inhibitors; note: nearly all actives have a fitted effect of over 65% in size
Target sequence (P08659 whole entry, looked up): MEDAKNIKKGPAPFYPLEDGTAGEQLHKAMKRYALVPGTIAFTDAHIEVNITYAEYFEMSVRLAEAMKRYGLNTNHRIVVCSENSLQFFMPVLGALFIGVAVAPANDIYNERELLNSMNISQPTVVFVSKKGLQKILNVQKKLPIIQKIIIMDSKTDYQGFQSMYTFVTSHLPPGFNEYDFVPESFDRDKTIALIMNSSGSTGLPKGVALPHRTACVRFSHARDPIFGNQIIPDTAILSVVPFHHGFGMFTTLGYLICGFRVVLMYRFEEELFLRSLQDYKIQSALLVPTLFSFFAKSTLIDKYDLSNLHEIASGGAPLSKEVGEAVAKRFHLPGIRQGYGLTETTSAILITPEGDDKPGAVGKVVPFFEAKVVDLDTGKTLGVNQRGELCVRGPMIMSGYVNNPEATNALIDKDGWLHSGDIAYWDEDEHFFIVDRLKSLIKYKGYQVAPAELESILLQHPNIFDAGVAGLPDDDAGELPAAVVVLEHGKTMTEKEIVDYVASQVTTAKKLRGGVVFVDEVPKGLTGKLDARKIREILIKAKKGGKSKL
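FLuc 10nM, D-luciferin 10uM, ATP 10uM, Mg acetate 10mM, Tris acetate pH 7.5, Tween/BSA; cpd qHTS; enzyme added last; CCD luminescence.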
NIH3T3 tox – NIH 3T3 cell cytotoxicity; NIH 3T3 viability, CellTiter-Glo ATP luminescence, 48-72 h; actives 4.3% (n = 94,000); Potency, µM (doses to about 96.7 µM), actives largely listed as inhibitors; note: nearly all actives have a fitted effect of over 55% in size
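Cytotoxicity was measured by CellTiter-Glo ATP luminescence after 48 or 72 h compound exposure at 37 °C. Mouse NIH 3T3 fibroblasts were seeded at 400 cells/well and dosed by 23 nL pin transfer.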
Numbers stand for hits; – = inactive; ? = inconclusive; · = no result shown. Hits are enriched below; roughly 11% of the tested compounds scored in any of these assays. Unless noted, calls come from the whole dose curve; as a rule, active = well fitted curve in the direction sought with a large enough effect; inconclusive = small, poorly fitted or top-dose-only effect, or another doubt; inactive = no such curve, though single readings can be large; an effect the other way counts as inactive or inconclusive.

SMILES	HEK293 tox	NPR1 antag	FLuc inh	NIH3T3 tox
O=C(O)CCn1ncc2cc(OCC3CCN(C(=O)c4cc(F)ccc4Cl)CC3)ccc21	–	·	–	32µM
CC(=O)N1CCN(c2cc(-c3noc([C@@H]4CCCN4Cc4ccc(N(C)C)cc4)n3)ccn2)CC1	17.8µM	–	–	–
COCc1ccc2c(c1)c(OC(C)(C)C(=O)NC1CCC(O)CC1)nn2Cc1ccccc1 (centres undefined)	–	–	–	40µM
Cc1ccc(CC(=O)N2CCCN(S(C)(=O)=O)c3ccccc32)cc1	–	–	–	18µM
COc1cc(CN2CC[C@H](c3nc4ccccc4o3)C2)cc(OC)c1OC	70.8µM	–	–	?
O=C(NC1CCN(c2cc(-c3ccc(Cl)cc3)[nH]n2)C1)c1ccc2c(c1)OCO2 (centres undefined)	?	–	–	?
CNC(=O)c1cc(C)nc2onc(C3CCCN3[S+](=O)([O-])c3ccc(C)cc3)c12 (centres undefined)	–	·	·	–
c1ccc(CCNc2ncncc2-c2nc(-c3ccccc3)no2)cc1	?	–	–	–
CC(C)c1nc2c(c(-c3ccc(O)cc3)n1)CN(Cc1cccc(C(F)(F)F)c1)CC2	32µM	–	–	22µM
O=C(NCc1ccc(F)cc1)c1csc(N2CCN(c3ccccc3F)CC2)n1	–	–	–	–
CCOc1ccccc1C(=O)N1CCC2(CC1)NC(=O)N(Cc1ccccc1)C2=O	–	–	–	–
COCCNC(=O)CNC(=O)c1cccc(-c2ccsc2)c1	–	·	·	–
Cc1ccc(-c2cccc(CN3CCCC(NC(=O)c4ccc(Cl)nc4)C3)c2)cc1Cl (centres undefined)	–	·	·	–
O=C1NCc2ccccc2CC12CCN(CC1CC=CCC1)CC2 (centres undefined)	–	·	·	–
COc1ccc(-c2nc(-c3ccccc3)nc3c2CN(C(=O)c2ccc(C(F)(F)F)cc2)CC3)cc1	?	–	–	–
CCOc1ccc(-c2cc3c(=O)n(CCNC(=O)Cc4cccs4)ccn3n2)cc1	?	–	?	–
CCOC(=O)C(Cc1cccc(N2CCN(C(=O)c3ccccc3F)CC2)c1)OC (centres undefined)	?	·	·	–
CC1CCCN1C(=O)c1cn2cc(-c3cccc(Cl)c3)n(CC3CC3)c(=O)c2n1 (centres undefined)	?	–	–	25.1µM
COc1cc(NC(=O)N[C@H](C)c2onc(-c3ccccc3)c2C(=O)O)cc(OC)c1	–	–	–	?
COc1ccc(C2Cn3cnc(C(=O)N4CCC(C(=O)NCC5CC5)CC4)c3CO2)cc1 (centres undefined)	–	–	–	–
Cc1ccc(N2CCC(NC(=O)Cc3cccc(F)c3)C2=O)cc1 (centres undefined)	25µM	–	–	32µM
COCC(=O)NC[C@@H]1C=C(C)[C@H](CC(=O)N2CCN(c3ccccn3)CC2)C[C@H]1C(C)C	?	–	–	–
O=C(CCn1ccn2nc3c(c2c1=O)CCCC3)Nc1ccccc1Br	–	–	–	–
O=S(=O)(c1cccc2ccccc12)N1CCCC(CO)(Cc2cccc(Cl)c2)C1 (centres undefined)	?	–	–	45µM
CS(=O)(=O)N1CCCN(C(=O)Cc2ccc(OC(F)(F)F)cc2)c2ccccc21	?	–	–	?
SMILES	HEK293 tox	NPR1 antag	FLuc inh	NIH3T3 tox
CCC1Oc2ccc(NC(=O)c3ccccc3F)cc2CN(Cc2ccccc2F)C1=O (centres undefined)	?	–	–	?
COc1ccc(CN2CCNc3cc(Nc4ccccc4)ncc3C2)cc1	71µM	–	–	?
Cc1cc(CNC(=O)C(C)Cn2nc(C)nc2C)c2[nH]c(-c3ccccc3)c(C)c2c1 (centres undefined)	?	–	20µM	?
CCCn1ncc(N2CCC(C(=O)N(CCCOC)Cc3ccc4c(c3)CCCN4CC)CC2)cc1=O	22µM	·	·	35µM
COCCCNC(=O)c1cn2cc(-c3ccc(OC)cc3)sc2n1	79µM	·	·	40µM
CC(C)c1ccc(-n2cc(CN3CCCC4(C3)CN(C)C(=O)O4)cn2)cc1 (centres undefined)	?	–	?	?
c1ncc(-c2ccc(-c3noc([C@@H]4CCCN4Cc4ccc5c(c4)OCO5)n3)cn2)cn1	?	–	–	–
COc1ccc(NC(=O)[C@@H]2C[C@H](c3ccc(F)cc3)N(Cc3csc(C)n3)C2)cn1	?	–	–	?
Cc1ccc(-c2nc(C(=O)NCc3cc(F)cc(F)c3)no2)cc1	31.6µM	–	–	?
CC1=C[C@@H](CNC(=O)Nc2ccc(F)cc2)[C@H](C(C)C)C[C@H]1Cc1nc2c(C)cccc2[nH]1	?	–	?	40µM
O=C1c2cc(N3CCOCC3)nc(-c3ccccc3F)c2CN1CC1CC1	?	–	–	–
COc1ccc(-c2ccc3nc(-c4ccccc4)oc3c2)c(OC)c1OC	45µM	–	–	?
CCCCC(=O)N1CCc2c(nc3cc(-c4ccccc4Cl)[nH]n3c2=O)C1	?	–	–	15.8µM
C[S+](=O)([O-])Nc1cccc(-c2nc(N3CCOCC3)cc3c2CN(CC2CC2)C3=O)c1	–	–	–	?
COc1ccccc1-c1nnc([C@H]2CCN(CC3CCCCC3)C2)o1	?	–	–	?
O=C(NCC1CCNC1)C1CCN(c2nc(-c3ccccc3)nc3c2CCC3)CC1 (centres undefined)	?	–	–	79µM
COCC(=O)N1CCC2(C1)C(=O)N(CCc1ccccc1)c1ccccc12 (centres undefined)	–	–	–	–
Cc1cccc(CC(=O)N2CCCN(S(C)(=O)=O)c3ccccc32)c1	–	–	–	39.8µM
COc1ccc(CN2CC3(CCN(C(=O)Nc4ccc(OC)c(OC)c4)CC3)C2=O)cc1	?	–	–	–
Cc1ccsc1C(=O)N1CCC(CCC(=O)N2CCC(Cc3ccccc3)CC2)CC1	45µM	?	–	?
O=C(Nc1cc(F)ccc1F)N1CCOc2ccc(CN3CCc4ccccc4C3)cc2C1	?	?	–	?
O=C(C1CCCN(Cc2cccc(-c3cccs3)c2)C1)N1CCN(Cc2ccccc2)CC1 (centres undefined)	?	·	·	35µM
O=C(c1ccccc1)N1CCC(c2nc(C3CCOCC3)no2)C1 (centres undefined)	–	–	–	–
FC(F)(F)c1ccc(CN2CC[C@H](c3nc4ccc(C(F)(F)F)cc4[nH]3)C2)cc1	35.5µM	?	?	31.6µM
COc1cccc(C(=O)N2CCN(C(=O)c3nc4cccnc4n(Cc4ccccc4)c3=O)CC2)c1	–	·	·	–
CC(C)c1csc(CN2CC[C@@H](c3ccc4c(c3)OCO4)[C@H](O)C2)n1	22.4µM	?	–	?
CC(C)CC(=O)Nc1ccc2c(c1)CCC(=O)N2CC(C)C	?	–	–	–
COc1ccccc1CNC[C@H]1Cn2c(-c3cccc(Cl)c3)cnc2CO1	79.4µM	–	–	?
O=C(NC1CCOCC1)c1ccc2c(c1)OCCN(c1ccccc1)C2	79µM	–	–	?
CC1CCCN1c1ncnc2c1CN(c1ccc(Cl)cc1)C(=O)CN2C (centres undefined)	–	–	–	–
